Reference: PubChem BioAssay (EPA / NIEHS)
Calls of active or inactive are those of the source. How the source made its calls: active means hit-call score of the fitted dose curve at least 0.9, where 1 is the maximum; inactive means score below 0.9.

Read-out: Interferon-gamma inducible Protein 10 (IP10), CXCL10 (gene 3627)
Assay: BSK_BE3C_IP10: BioMAP Diversity Plus: BE3C Assay for Interferon-gamma inducible Protein 10 (IP10) Biomarker Activity (AID 2283034)
Settings: primary human bronchial epithelial cells; actives raise or lower the signal
Method: BSK_BE3C is a cell-based, multiplexed-readout assay that uses bronchial epithelial cell, a human lung primary cell, with measurements taken at 24 hours after chemical dosing in a 96-well plate.BSK_BE3C_IP10 is an assay component measured in the BSK_BE3C assay. It measures IP-10 antibody related to regulation of gene expression using ELISA technology.Data from the assay component BSK_BE3C_IP10 was analyzed into 1 assay endpoint. This assay endpoint, BSK_BE3C_IP10, was analyzed with bidirectional fitting relative to DMSO as the negative control and baseline of activity. Using a type of binding reporter, gain or loss-of-signal activity can be used to understand changes in the signaling as they relate to the gene CXCL10. Furthermore, this assay endpoint can be referred to as a primary readout, because this assay has produced multiple assay endpoints where this one serves a signaling function. To generalize the intended target to other relatable targets, this assay endpoint is annotated to the cytokine intended target family, where the subfamily is chemotactic factor.
The levels of cell surface (or secreted, indicated by the prefix "s") biomarker endpoints were measured by ELISA. Overt cytotoxicity to cells in confluent adherent cultures (all systems other than the BT system) was assessed by measuring total protein levels using sulforhodamine B (SRB) staining in parallel cultures at the time of biomarker measurements, indicated as SRB endpoints. For proliferation assays for adherent cell types, individual cell types are cultured at sub-confluence and relative cell numbers quantified by SRB staining at time points optimized for each system (48 h: 3C and CASM3C systems; 72 h: BT and HDF3CGF systems; 96 h: SAg system). SRB was performed by staining cells with 0.1% SRB after fixation with 10% TCA and reading wells at 560 nm.Viability and proliferation of PBMC (T cells) was quantified by Alamar Blue reduction for the SAg and BT systems. For PBMC viability (referred to as PBMC Cytotoxicity within the assay endpoint names), cells were plated (75,000/well in a 96-well plate) and then chemical samples added for 1 h before addition of activators, SEB and TSST-1 (20 ng/mL final concentration each). Cells were incubated for 90 h. Then, Alamar Blue (20 uL/well) (Invitrogen, Cat DAL1100) was added for 6 h, and the plates were read with a fluorescence microplate reader at 546/580 nm (excitation/emission). For PBMC proliferation, cells were plated and activated as above but incubated for only 16 h prior to addition of Alamar Blue. Plates were read after 6 h.

Structure (SMILES) | outcome | AC50
C=C(C)[C@H]1CC=C(C)C(=O)C1 | inactive | –
CC(C=O)Cc1ccc(C(C)(C)C)cc1 (stereo not given) | – | 29.7 µM (active)
O=C(Nc1ccc2c(O)c(N=Nc3ccc(N=Nc4ccc(S(=O)(=O)O)cc4)cc3)c(S(=O)(=O)O)cc2c1)c1ccccc1 | inactive | –
CS(=O)(=O)OCCCCOS(C)(=O)=O | inactive | –
C=C(C)C(=O)OCCOCCOCCOCCOC(=O)C(=C)C | inactive | –
CCCCCCC(CO)CCCC (stereo not given) | inactive | –
CC(C)(C)CC(C)(C)c1ccc(OCCOCC[N+](C)(C)Cc2ccccc2)cc1 | – | 8.05 µM (active)
CC1(C)C2=CCCC(C)(C)[C@]23CC[C@H]1C3 | – | 20 µM (active)
IC(I)I | inactive | –
Cc1cc(CCC(=O)OCCOCCOCCOC(=O)CCc2cc(C)c(O)c(C(C)(C)C)c2)cc(C(C)(C)C)c1O | – | 10.1 µM (active)
CN(C)C(=S)SC(=S)N(C)C | – | 34.7 µM (active)
c1ccc(CCc2ccccc2)cc1 | – | 29.7 µM (active)
Oc1c(Cl)cc(Cl)c(Cl)c1Cc1c(O)c(Cl)cc(Cl)c1Cl | – | 8.17 µM (active)
O=C1OC2(c3ccccc31)c1ccc(O)c(Br)c1Oc1c2ccc(O)c1Br | inactive | –
c1ccc2cc(Nc3ccc(Nc4ccc5ccccc5c4)cc3)ccc2c1 | inactive | –
CSCCC=O | inactive | –
CC(=O)C1(C)CC2=C(CCCC2(C)C)CC1C (stereo not given) | – | 25.6 µM (active)
CCN(CC)C(=O)N(CC)CC | inactive | –
CCCCCC(C=O)=Cc1ccccc1 | – | 30.6 µM (active)
CC=Cc1ccc(OCC)c(O)c1 | inactive | –

Structure (SMILES) | outcome | AC50
COc1ccc(CCN2CCC(Nc3nc4ccccc4n3Cc3ccc(F)cc3)CC2)cc1 | inactive | –
CN(C)C(=O)Nc1ccc(Oc2ccc(Cl)cc2)cc1 | inactive | –
O=C1c2ccccc2C(=O)c2c(O)ccc(O)c21 | inactive | –
Clc1cc(Cl)c(-c2c(Cl)c(Cl)cc(Cl)c2Cl)cc1Cl | – | 17.5 µM (active)
COc1ccc(OC)c(N=Nc2c(O)ccc3ccccc23)c1 | – | 6.72 µM (active)
CCOC(=O)C(C#N)=C(c1ccccc1)c1ccccc1 | inactive | –
CC(=O)c1c(C)c([N+](=O)[O-])c(C(C)(C)C)c([N+](=O)[O-])c1C | inactive | –
CC(=O)Nc1ccc(C(=O)CCl)cc1 | – | 25.6 µM (active)
CCCCCCCCCCCCCCCC(=O)OC/C=C(C)/C=C/C=C(C)/C=C/C1=C(C)CCCC1(C)C | inactive | –
CC(C)(N=C=O)c1cccc(C(C)(C)N=C=O)c1 | inactive | –
CS(=O)(=O)c1ccc(C2=C(c3ccccc3)C(=O)OC2)cc1 | inactive | –
CN(c1nccc(=O)[nH]1)C1CCN(c2nc3ccccc3n2Cc2ccc(F)cc2)CC1 | inactive | –
c1ccc(Oc2ccccc2)cc1 | inactive | –
C=C(C)C(=O)OCC(CC)(COC(=O)C(=C)C)COC(=O)C(=C)C | inactive | –
CC(CN=Cc1ccccc1O)N=Cc1ccccc1O (stereo not given) | inactive | –
C=C(C)C(=O)OCCOCCOCCOC(=O)C(=C)C | inactive | –
COc1cc(Cl)c(OC)cc1N | inactive | –
CCC(C)c1cc([N+](=O)[O-])cc([N+](=O)[O-])c1OC(=O)OC(C)C (stereo not given) | – | 11 µM (active)
C[C@@H]1CCN(C(=O)[C@H](CCCN=C(N)N)NS(=O)(=O)c2cccc3c2NC[C@H](C)C3)[C@@H](C(=O)O)C1 | inactive | –
O=CN1CCOCC1 | inactive | –
